Experimental data: PubChem BioAssay (NCATS)
Inconclusive results are not listed. Activity calls are given as the source filed them. Unless noted, calls follow the shape of the dose curve; as a rule, active = well fitted curve in either direction with a large enough effect (not every such curve was filed as active); inconclusive = small, poorly fitted or top-dose-only effect, or another doubt; inactive = flat fitted curve, though single readings scatter.

What was measured:
[1] = Stat Signaling Pathway (AID 446); conditions: ME-180 SIE beta-lactamase reporter, IL-6 stimulated, 5 h; at 17.2 µM (top of the series) unless noted;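 also: ME-180 cervical cancer cells given 40 pM IL-6 alongside compound; SIE-controlled beta-lactamase reporter measured as 460/530 nm FRET emission ratio; % is scaled to controls: 0 for no effect and ±100 for the full control effect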
How it was run: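 ME-180 SIE-bla cells; overnight plating; cpd + IL-6 40 pM, 5 h, 37 C; LiveBLAzer 2.5 h RT; 460/530 nm emission ratio. Normalized to 300 pM IL-6 and 125 nM JAK inhibitor controls.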

[2] = target: Glucocorticoid receptor (Homo sapiens) (UniProt P04150); assay: GR-GFP Redistribution (AID 450;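 active = compounds whose dose series gives a full or clear partial fitted curve of increased nuclear translocation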; also: potency is read from the fitted curve at half-maximal effect)
Glucocorticoid receptor (Homo sapiens), sequence (P04150 whole entry, looked up, the tested form may be a part): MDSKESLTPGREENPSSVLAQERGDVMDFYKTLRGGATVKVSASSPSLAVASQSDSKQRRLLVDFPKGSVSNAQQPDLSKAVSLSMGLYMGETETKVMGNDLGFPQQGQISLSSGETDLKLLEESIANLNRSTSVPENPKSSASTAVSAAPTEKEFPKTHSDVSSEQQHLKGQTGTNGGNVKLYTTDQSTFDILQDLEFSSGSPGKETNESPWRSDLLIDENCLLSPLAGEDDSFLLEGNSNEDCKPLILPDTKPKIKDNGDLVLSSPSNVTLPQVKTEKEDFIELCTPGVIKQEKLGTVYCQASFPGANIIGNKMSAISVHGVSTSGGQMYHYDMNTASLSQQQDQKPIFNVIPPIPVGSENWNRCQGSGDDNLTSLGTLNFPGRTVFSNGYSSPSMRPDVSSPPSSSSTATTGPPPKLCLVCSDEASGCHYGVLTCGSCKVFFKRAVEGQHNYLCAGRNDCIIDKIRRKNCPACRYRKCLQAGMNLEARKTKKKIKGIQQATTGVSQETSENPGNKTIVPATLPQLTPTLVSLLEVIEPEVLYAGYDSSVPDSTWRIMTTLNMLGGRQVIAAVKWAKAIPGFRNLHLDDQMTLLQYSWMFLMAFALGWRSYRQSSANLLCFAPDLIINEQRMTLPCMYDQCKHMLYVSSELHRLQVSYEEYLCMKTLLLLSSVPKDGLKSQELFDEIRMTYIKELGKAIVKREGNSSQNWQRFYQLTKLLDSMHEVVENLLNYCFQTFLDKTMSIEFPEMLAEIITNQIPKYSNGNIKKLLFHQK

[3] = target: Glucocorticoid receptor (Homo sapiens) (UniProt P04150); assay: GR-EFC Redistribution (AID 451; calls by dose curve; also: potency is read from the fitted curve at half-maximal effect); conditions: CHO-K1 GR-EFC translocation, beta-gal luminescence, 2 h
How it was run: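 CHO-K1 cells stably expressing nuclear-localized β-gal enzyme acceptor and GR fused C-terminally to the enzyme donor fragment; ligand-driven nuclear translocation restores β-gal by complementation. Compounds titrated up to 46 uM final, 2 h at 37 °C; luminescence read.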

[4] = target: Mitogen-activated protein kinase 10 (Mus musculus) (UniProt Q61831); assay: JNK3 AlphaScreen Assay (AID 530);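 also: kinase came from lysate of stimulated human HepG2 cells; signal reports phosphorylation of biotinylated GST-cJun 1-79 at Ser73 with 10 µM ATP; % is scaled to controls: 0 for no effect and ±100 for the full control effect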
How it was run: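 Inhibitors reduce antibody binding to phosphorylated biotin-cJun, lowering AlphaScreen luminescence. Lysates from HepG2 cells pre-activated by IL-1beta plus TNF-alpha supplied JNK3; compounds were titrated.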

[5] = target: 3',5'-cyclic-AMP phosphodiesterase 4B (Homo sapiens) (UniProt Q07343); assay: qHTS Assay for Inhibitors of PDE-IV (AID 607; active = well fitted activation curve with a large enough effect in the main read-out, with a control signal flat, not every such curve was filed as active; also: % of control where 0% means no effect)
3',5'-cyclic-AMP phosphodiesterase 4B (Homo sapiens), sequence (Q07343 whole entry, looked up): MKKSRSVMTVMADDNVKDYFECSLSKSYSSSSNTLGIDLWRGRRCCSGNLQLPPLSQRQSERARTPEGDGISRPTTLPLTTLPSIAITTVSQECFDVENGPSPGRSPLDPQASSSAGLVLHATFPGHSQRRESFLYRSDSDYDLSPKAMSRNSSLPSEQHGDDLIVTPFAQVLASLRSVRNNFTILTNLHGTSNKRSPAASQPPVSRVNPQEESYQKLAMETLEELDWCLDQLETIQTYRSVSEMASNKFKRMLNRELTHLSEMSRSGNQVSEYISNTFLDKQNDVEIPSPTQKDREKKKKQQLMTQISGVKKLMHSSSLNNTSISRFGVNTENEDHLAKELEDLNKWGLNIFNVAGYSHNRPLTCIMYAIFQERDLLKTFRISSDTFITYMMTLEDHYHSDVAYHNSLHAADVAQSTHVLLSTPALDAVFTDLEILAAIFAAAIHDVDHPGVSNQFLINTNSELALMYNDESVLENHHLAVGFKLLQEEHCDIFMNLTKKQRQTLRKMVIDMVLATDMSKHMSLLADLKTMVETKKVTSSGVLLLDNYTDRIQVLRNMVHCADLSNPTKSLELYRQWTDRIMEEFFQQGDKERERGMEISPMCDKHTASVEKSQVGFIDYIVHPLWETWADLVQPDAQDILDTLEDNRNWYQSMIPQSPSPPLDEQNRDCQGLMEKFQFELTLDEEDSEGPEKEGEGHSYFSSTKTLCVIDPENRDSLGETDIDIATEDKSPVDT
How it was run: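 ACTOne HEK293 cells carry a modified cAMP-gated CNG channel and express endogenous PDE4; plated 1000 cells/well, compounds up to 22.9 uM final. Membrane-potential dye fluorescence (ex 535/em 590) was read; parental cells received 10 uM forskolin + 100 uM RO 20-1724.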

[6] = target: Cytochrome P450 2D6 (Homo sapiens) (UniProt P10635); assay: qHTS Assay for Inhibitors and Substrates of Cytochrome P450 2D6 (AID 891; active = well fitted curve in the direction sought with a large enough effect; an effect the other way counts as inactive or inconclusive; also: nearly all actives have a fitted effect of over 60% in size; also: potency is read from the fitted curve at half-maximal effect)
Cytochrome P450 2D6 (Homo sapiens), sequence (P10635 whole entry, looked up): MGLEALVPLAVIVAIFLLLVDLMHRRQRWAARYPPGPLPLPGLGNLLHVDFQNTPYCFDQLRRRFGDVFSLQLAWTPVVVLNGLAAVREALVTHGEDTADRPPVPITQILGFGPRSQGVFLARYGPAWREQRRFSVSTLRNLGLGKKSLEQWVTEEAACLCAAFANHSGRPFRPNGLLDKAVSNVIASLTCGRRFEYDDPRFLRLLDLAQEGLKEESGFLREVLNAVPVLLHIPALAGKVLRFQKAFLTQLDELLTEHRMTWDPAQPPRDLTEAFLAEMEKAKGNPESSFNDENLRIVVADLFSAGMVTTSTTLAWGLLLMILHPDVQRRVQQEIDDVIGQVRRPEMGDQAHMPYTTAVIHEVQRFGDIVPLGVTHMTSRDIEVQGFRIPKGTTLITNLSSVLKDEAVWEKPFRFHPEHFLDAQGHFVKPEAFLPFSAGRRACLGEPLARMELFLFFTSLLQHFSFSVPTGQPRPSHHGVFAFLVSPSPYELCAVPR
How it was run: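 Human CYP2D6 (5 nM) with 30 uM Luciferin-ME EGE (at Km) in 100 mM KPO4, compound preincubated 10 min, then NADPH regeneration system for 60 min at room temperature. Luciferin read by luminescence; normalized to 1.43 uM quinidine.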

[7] = target: Cytochrome P450 2C19 (Homo sapiens) (UniProt P33261); assay: qHTS Assay for Inhibitors and Substrates of Cytochrome P450 2C19 (AID 899; active = well fitted curve in the direction sought with a large enough effect; an effect the other way counts as inactive or inconclusive; also: nearly all actives have a fitted effect of over 60% in size; also: potency is read from the fitted curve at half-maximal effect; as to activity, negative = inhibition: % is scaled to controls: 0 for no effect and ±100 for the full control effect)
Cytochrome P450 2C19 (Homo sapiens), sequence (P33261 whole entry, looked up): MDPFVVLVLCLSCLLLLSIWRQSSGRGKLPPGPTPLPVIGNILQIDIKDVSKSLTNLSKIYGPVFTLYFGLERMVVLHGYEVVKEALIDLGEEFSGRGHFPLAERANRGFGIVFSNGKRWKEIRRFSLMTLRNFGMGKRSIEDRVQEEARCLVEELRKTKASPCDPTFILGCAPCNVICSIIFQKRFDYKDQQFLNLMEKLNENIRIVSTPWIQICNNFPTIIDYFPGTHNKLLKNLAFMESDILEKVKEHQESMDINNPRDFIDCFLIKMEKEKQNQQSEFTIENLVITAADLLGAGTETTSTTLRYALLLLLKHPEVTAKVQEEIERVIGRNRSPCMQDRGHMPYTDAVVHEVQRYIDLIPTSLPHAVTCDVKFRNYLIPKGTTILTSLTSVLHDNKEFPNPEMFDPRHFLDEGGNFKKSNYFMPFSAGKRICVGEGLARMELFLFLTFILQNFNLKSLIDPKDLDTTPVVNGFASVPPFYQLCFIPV
How it was run: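 Human CYP2C19 (5nM) with Luciferin-H EGE at 10uM (its KM) in 50mM KPO4 was preincubated with compound for 10 min at 37C. NADPH regeneration started a 60 min 37C reaction. Luciferin was read by luminescence, normalized to 57uM ketoconazole.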

[8] = target: Cytochrome P450 2C9 (Homo sapiens) (UniProt P11712); assay: qHTS Assay for Inhibitors and Substrates of Cytochrome P450 2C9 (AID 883; active = well fitted curve in the direction sought with a large enough effect; an effect the other way counts as inactive or inconclusive; also: % is scaled to controls: 0 for no effect and ±100 for the full control effect; nearly all actives have a fitted effect of over 60% in size)
Cytochrome P450 2C9 (Homo sapiens), sequence (P11712 whole entry, looked up): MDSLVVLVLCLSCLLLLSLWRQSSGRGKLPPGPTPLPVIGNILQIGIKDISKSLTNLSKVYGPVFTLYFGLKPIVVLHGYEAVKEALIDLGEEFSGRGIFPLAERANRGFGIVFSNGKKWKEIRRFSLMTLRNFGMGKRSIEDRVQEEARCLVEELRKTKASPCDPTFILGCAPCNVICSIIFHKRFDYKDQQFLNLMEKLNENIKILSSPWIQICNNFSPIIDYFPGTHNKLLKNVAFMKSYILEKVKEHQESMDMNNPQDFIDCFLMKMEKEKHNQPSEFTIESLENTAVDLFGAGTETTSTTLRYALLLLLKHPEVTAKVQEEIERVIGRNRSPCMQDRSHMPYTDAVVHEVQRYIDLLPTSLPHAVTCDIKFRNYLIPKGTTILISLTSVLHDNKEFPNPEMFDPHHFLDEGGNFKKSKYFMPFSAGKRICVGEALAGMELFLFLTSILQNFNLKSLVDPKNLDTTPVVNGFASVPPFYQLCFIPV
How it was run: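 Human CYP2C9 (10nM) hydroxylated Luciferin-H (100uM, at its KM) to luciferin in 25mM KPO4. Compound was preincubated 10 min at 37C, then NADPH regeneration started a 60 min reaction at 37C. Luminescence was read after detection reagent, normalized to 57uM sulphaphenazole.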

[9] = target: Ubiquitin carboxyl-terminal hydrolase 1 (Homo sapiens) (UniProt O94782); assay: Inhibitors of USP1/UAF1: Pilot qHTS (AID 504865; active = well fitted curve in the direction sought with a large enough effect; an effect the other way counts as inactive or inconclusive; also: potency is read from the fitted curve at half-maximal effect; nearly all actives have a fitted effect of over 35% in size)
Ubiquitin carboxyl-terminal hydrolase 1 (Homo sapiens), sequence (O94782 whole entry, looked up): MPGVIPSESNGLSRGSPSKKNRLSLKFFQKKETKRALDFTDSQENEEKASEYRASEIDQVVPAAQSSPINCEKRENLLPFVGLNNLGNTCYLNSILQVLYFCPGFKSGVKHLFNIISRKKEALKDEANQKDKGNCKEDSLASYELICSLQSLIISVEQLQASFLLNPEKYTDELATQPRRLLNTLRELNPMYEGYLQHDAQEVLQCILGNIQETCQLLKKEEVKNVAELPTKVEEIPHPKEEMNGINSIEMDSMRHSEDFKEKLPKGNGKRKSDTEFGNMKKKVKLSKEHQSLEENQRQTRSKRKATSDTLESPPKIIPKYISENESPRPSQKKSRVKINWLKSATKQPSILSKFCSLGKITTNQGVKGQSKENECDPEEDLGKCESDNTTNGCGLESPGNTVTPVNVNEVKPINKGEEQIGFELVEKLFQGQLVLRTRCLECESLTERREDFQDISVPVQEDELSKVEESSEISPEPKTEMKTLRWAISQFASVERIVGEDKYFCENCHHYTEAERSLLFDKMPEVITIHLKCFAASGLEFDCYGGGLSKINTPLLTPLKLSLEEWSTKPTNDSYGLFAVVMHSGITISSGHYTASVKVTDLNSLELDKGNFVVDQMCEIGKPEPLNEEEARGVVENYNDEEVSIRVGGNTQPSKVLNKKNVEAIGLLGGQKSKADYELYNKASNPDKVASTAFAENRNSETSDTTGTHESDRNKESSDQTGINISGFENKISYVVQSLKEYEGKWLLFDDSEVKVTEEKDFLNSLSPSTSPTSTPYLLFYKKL
How it was run: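 USP1/UAF1 complex (1nM) preincubated with compound 15 min at room temperature, then Ub-Rho substrate (150nM final) added. Fluorescence read kinetically at 480/540 nm, 6 reads every 60 seconds. Buffer: 50mM HEPES pH 7.8, 0.5mM EDTA, 0.1 mg/ml BSA, 1mM TCEP, 0.01% Tween-20.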

Cc1cc(/C=c2/sc3nc4ccccc4n3c2=O)c(C)n1-c1ccccn1
inactive: activity, negative = inhibition [1] -5.6% | Potency [2] > 20.6 µM

COc1ccc(C2C=C(c3ccc(C)cc3)Nc3ncnn32)cc1 (centres undefined)
inactive: activity, negative = inhibition [1] -14.5% | Potency [2] > 20.6 µM

COc1cccc(-c2nnc3sc(C4CCCCC4)nn23)c1
active: activity, negative = inhibition [1] -91.1%
inactive: Potency [2] > 20.6 µM

COc1cccc(-c2nc(N3CCCCC3C)c3ccccc3n2)c1O (centres undefined)
inactive: activity, negative = inhibition [1] -21.7% | Potency [2] > 20.6 µM

CC(C)Cc1nc(N2CCN(C(=O)c3ccco3)CC2)c(C#N)c2c1CCC2
inactive: activity, negative = inhibition [1] -7.73% | Potency [2] > 20.6 µM

Cc1ccccc1-n1c(=O)/c(=C\c2ccco2)s/c1=C(/C#N)C(=O)Nc1ccccc1
inactive: activity, negative = inhibition [1] -25.9% | Potency [2] > 20.6 µM

CC1=CC(=O)C2=C(C)CC[C@@H]3[C@H](OC(=O)[C@H]3C)[C@H]12
inactive: Potency [2] > 46 µM | Potency [3] > 46 µM | Potency [4] | Potency [5]

C=C[C@@](C)(O)CC[C@H]1[C@]2(C)CCCC(C)(C)[C@H]2CC[C@]1(C)O
inactive: Potency [2] > 46 µM | Potency [3] > 46 µM | Potency [4] | Potency [6]
active: Potency [7] 2 µM

CC(C)C[C@@H](CC(=O)N[C@@H](CCCN)CC(=O)N[C@@H]1CCNC[C@H]1C(=O)N[C@H](CC(=O)N[C@@H](CCC(=O)O)CC(=O)O)Cc1ccccc1)NC(=O)[C@@H]1CNCC[C@H]1N
inactive: Potency [3] > 46 µM | Potency [4] | Potency [5] | Potency [8] | Potency [6] | Potency [7]

COc1ccc(C(=O)[C@H]2[C@H]3[C@@H](C(=O)[C@@H]4OC[C@H]3O4)[C@H]3C=Cc4ccccc4N32)c(OC)c1
inactive: Potency [2] > 46 µM | Potency [3] > 46 µM | Potency [4] | Potency [5] | Potency [6]

CCCC[C@H](CC)CN=C(N)NC(N)=NCCCCCCN=C(N)NC(N)=NC[C@@H](CC)CCCC
active: Potency [6] 3.16 µM | Potency [9] 28.2 µM
inactive: Potency [2] > 20.6 µM | Potency [3] > 20.6 µM | Potency [4] | Potency [5]

C[C@@H]1O[C@@H](OC[C@@H]2O[C@@H](Oc3c(-c4ccc(O)c(O)c4)oc4cc(O)cc(O)c4c3=O)[C@H](O)[C@H](O)[C@@H]2O)[C@H](O)[C@H](O)[C@@H]1O
inactive: Potency [2] > 46 µM | Potency [3] > 46 µM | Potency [4] | Potency [5] | Potency [8] | Potency [6] | Potency [7]

C[C@H]1[C@H](C)CC[C@@]2(C(=O)O)CC[C@]3(C)C(=CC[C@@H]4[C@@]5(C)CC[C@H](O)C(C)(C)[C@@H]5CC[C@@]43C)[C@@H]12
inactive: Potency [2] > 46 µM | Potency [3] > 46 µM | Potency [4] | Potency [5]
